Laboratory results taken from PubChem BioAssay AID1159506 (National Center for Advancing Translational Sciences (NCATS), 2015).
The full ranking holds about 59,000 sequences; the median of the read-out is about -0.00055, and the lowest 2% start at about -2. Many of the other results were omitted from the sample, so the lowest values are more common in it than they were.

test: Identification of proteins required for the processing of the EWS-FLI1 nascent transcript; conditions: TC32 Ewing sarcoma NR0B1-luc vs CMV-luc (EWS-FLI1 target promoter against control promoter), 48 h; screened at 20 nM (by protocol);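 note: robust z of luciferase light less the median z of siRNAs with the same seed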
Summary of the method: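 Genome-wide siRNA screen (Ambion v4.1, three siRNAs per gene, 20 nM final, RNAiMax) in Ewing sarcoma TC32 cells carrying NR0B1-promoter or CMV-promoter luciferase; OneGlo luciferase read 48 h post-transfection. Data normalized, z-score-MAD transformed and seed-adjusted.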

| Sequence | seed-corrected z-score |
| --- | --- |
| UUUCCAACAUGAUCCACUG against TM2D2 | 0.00525 |
| UCAGGAUAUAGUUUAGGAC against TMEM144 | 0.846 |
| UAAUCUAUUGAUAUGCUGG against SLC25A32 | 0.699 |
| UACACUCUAAGAGCUCUUC against BCAT1 | 1.4 |
| UUGGUAAACAUCUCCAGGC against TRIM63 | 1.24 |
| AUACAUCCGAUUAAGAGGC against SERINC5 | -2.74 |
| UCUUUGUUCCAUCAUGACC against NDUFAF7 | 0.211 |
| UUGGGUACCUCAGUCCACG against SNRPD2P1 | -5.01 |
| UCCUGUUCCUUGAUAUUGU against GZMH | -0.564 |
| UUGUUCUAAAGUAUCCUCC against NDC80 | -2.14 |
| UCCGUUAUAAACAAACAGG against ITGA11 | -0.259 |
| AUCUGCAUAAUGCACAUUC against SLC15A5 | -2.92 |
| UGAUAUAUAACUUAGAUGG against VWA9 | -12.6 |
| UUCUGCACUCGAGUAAAGG against MAD2L1 | 0.536 |
| AAAUCUUACAGACUGGUUC against BEX1 | -0.486 |
| UGAGUUUCUCGCACGUCUC against WNT4 | -2.44 |
| UGCUUUUUCAUGGACCACC against SOD1 | -3.09 |
| UCGUCUAAAACCAGGAUGC against ABCC3 | -0.496 |
| UCCUUGUCGAAAGAAGUGC against RMND5A | -3.27 |
| UUUGUCAUUACCCGAACUG against RNASE11 | 0.455 |
| UGUUGACUCACUGUAGGCU against LOC729683 | 0.842 |
| ACAGCUAUCACUGCAUGCC against OR14J1 | -3.81 |

| Sequence | seed-corrected z-score |
| --- | --- |
| AUGGAGACAAGUUACCUGU against DCX | -1.34 |
| AUCUAUUAUGGUUUCGAUC against BAZ1B | -0.12 |
| UCUAGGGUCACUGUGACGG against RGS9BP | -0.834 |
| UUAUGUGAACCAUCGCAGG against CISD2 | 0.515 |
| UGAUGAUCUACACUGAUUC against FAM91A1 | -2.35 |
| UCAUGUAAAACUCUCGGCC against PARS2 | -0.0062 |
| UAUCGCUCCUGACUAUUGC against PPP1R10 | -0.157 |
| UUUCGAAUUAACGCAACUG against HECTD1 | 0.00197 |
| UAAGUUCACUGUUCCAUAU against EDEM2 | 0.761 |
| UCUGGAUUAACGGUGGUCU against NOVA1 | -3.04 |
| UUUAUUACAAUCCAAAAGU against HCST | 0.824 |
| UCAGGAUCAAGCAUGUUCC against LOC645177 | -0.115 |
| AUAGUUGACAUUCCGAACC against CDK5RAP3 | 0.941 |
| UGAGUCAAAUGUUCUUUGG against KLF16 | 0.422 |
| UUAACUGCAUCCCUAAUCC against AVEN | -1.22 |
| AAUUCGCAAAGAAUGAUGC against CNN1 | 0.159 |
| AUCUUUACAAAUACCCUGC against BCL11A | -0.136 |
| AUAAGCAACACCAUUAUGG against BOLL | 1.08 |
| AUAGGCUUCGUUAAUGAGC against YJEFN3 | 1.04 |
| UGUAGAAUGAGUAGGCGGC against NMT2 | -0.0232 |
| UUUCUUAGAAAGCGGUUCC against MORN5 | -0.0295 |
| AGUCAUAUCAUUUAUAGUG against FOXQ1 | -0.473 |

| Sequence | seed-corrected z-score |
| --- | --- |
| UUAUACACGAGGAAGAUGU against TMEM169 | -0.406 |
| UUGCCGUAGACAGCAUGGG against GPR173 | -0.733 |
| UCUGUUUUGAAGGACCUCU against ENTPD6 | 0.116 |
| UUUCUGAGGAGACAACUCU against ANKRD36B | 0.345 |
| ACACUCAAAAUUACCAGCU against LEMD2 | -1.09 |
| UUGGUUAACUGGUCAAUCC against SLC40A1 | -0.655 |
| AUUCUCGUCAGUGAGCUCC against POLR2C | -0.262 |
| ACAUCAUCCACUUCGUUCC against UNC93B1 | -3.19 |
| UUCGUGGGUAGCCAUGACC against F8A2 | 0.752 |
| UCUUGACUGACUUUCUUCU against FAM173B | -2.2 |
| UUCUGAUUCCCAAACAGUG against COMMD8 | -1.88 |
| AUCGCUCCCAUAGUUCACC against KRT20 | -0.0454 |
| UGGGAUGAGAGACUCCUCC against C6orf25 | -0.121 |
| UAAGGGUCCUUCCAUGGCC against PVRIG | 0.201 |
| UUUGUAAUCAUACGGACAG against ZFAND5 | 0.868 |
| UGAGGUUAAAGUGAGUAGC against VIT | -0.117 |
| UCAAUUAUUCCUCUCCGUC against HEY1 | -0.248 |
| AGUAGAAAGACCAUGCUUG against TUBB2A | 0.712 |
| UCAGGAUCCAGACAGUUGC against TP53AIP1 | 0.541 |
| UAGAAAGUCUUUACUAUGU against PIGA | -1.02 |
| AAUCUGAGAACAGACCGUG against MXD4 | 1.77 |
| UGUUCUAUUUCACUUACUC against ZBTB26 | -0.568 |
